Screening results deposited in PubChem BioAssay by National Center for Advancing Translational Sciences (NCATS).
NS1 inh: blocks influenza NS1 protein function | Potency, µM (doses to about 46.1 µM) | actives 0.4% (n = 270,000) | AID 2326; calls by dose curve; further: actives are rising curves; nearly all actives have a fitted effect of over 50% in size
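Read-out: OD600 growth recovery of NS1-expressing budding yeast. Cells grown overnight at 30C in -URA glucose medium, washed, resuspended and diluted 1:100 in 2% galactose assay medium, pH 6.0. Same strain lacking NS1 served as positive control.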
Pf growth 96h: P. falciparum growth inhibition at 96 hours; actives 6.9% (n = 320,000); P. falciparum luciferase reporter growth, 96 h; Potency, µM (titrated, usually from 28.7 µM), most hits filed as inhibitors
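P. falciparum expressing integrated firefly luciferase, in erythrocytes at 2% hematocrit, 0.05% parasitemia, incubated with compounds 96 h at 37 C, 5% CO2. Growth inhibition read as loss of luminescence; two-generation exposure targets delayed-death apicoplast inhibitors.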
CHX counter: affects cycloheximide protein synthesis inhibition readout, counter-screen; cell reporter, cycloheximide protein synthesis inhibition counterscreen; max response, %; actives 12% (n = 300,000); in the data active means max response mostly above about 13%, no sharp cut-off; inactive means mostly below about 14%; further: read at 38.3 µM for the half of the compounds with a filed dose
Sm TGR inh: S. mansoni TGR enzyme inhibition; AID 485364; purified TGR, DTNB reduction, TNB absorbance 405 nm; Potency, µM (doses to about 114 µM), actives largely listed as inhibitors; actives 3% (n = 360,000); Q962Y6; further: nearly all actives have a fitted effect of over 60% in size
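Kinetic colorimetric format: TGR-catalysed, NADPH-driven DTNB reduction monitored via TNB absorbance. Enzyme dispensed at 20 nM; compound exposure 15 min at room temperature before reaction start.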
Pf growth 48h: inhibits P. falciparum growth in the first generation, 48 h | P. falciparum luciferase growth in erythrocytes, 48 h | Potency, µM (highest dose often 28.7 µM), usual class: inhibitors | actives 5.9% (n = 310,000) | AID 504832
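A one-generation exposure of luciferase-tagged malaria parasites in RPMI 1640/Albumax erythrocyte culture, 37 C and 5% CO2. Inhibition is inferred from decreased luminescence after adding detection reagent.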
Shiga inhibitor: blocks Shiga toxin action in Vero cells; Vero cells, Shiga toxin protein synthesis inhibition reporter; inhibition, % at 38.7 µM; actives 9.2% (n = 290,000); AID 2315; in the data active means inhibition mostly above about 28%, no sharp cut-off; inactive means mostly below about 43%
A number is an active result; – = inactive; ? = inconclusive; · = not tested or not shown; [ ] = another dose, or the depositor's remark. Shown are actives, neighbours in structure and some others; about 21% of the full set was active somewhere. Unless noted, the call rests on the fitted dose curve; in most records, active means well fitted curve in the direction sought with a large enough effect; inconclusive means small, poorly fitted or top-dose-only effect, or another doubt; inactive means no such curve, though single readings can be large; an effect the other way counts as inactive or inconclusive.

SMILES	NS1 inh	Pf growth 96h	CHX counter	Sm TGR inh	Pf growth 48h	Shiga inhibitor
CCCCN(C(=O)CNC(=O)c1ccco1)C(C(=O)NC1CCCC1)c1ccc(OC)cc1 (stereo not given)	–	·	–	–	–	–
C=CCn1c(SCc2ccc(Cl)cc2)nc2cc(C(=O)N3CCC(C(N)=O)CC3)ccc2c1=O	–	6.6µM	–	–	?	–
CC[C@]12CCCN3CCc4c(n(c5ccccc45)C(=O)C1)[C@@H]32	·	?	·	–	?	·
CCOC(=O)c1c(C)[nH]c(C)c1C(=O)CSc1nc2ccccc2c(=O)n1-c1ccc(CC)cc1	–	9.3µM	–	–	?	–
CCN(CC)C(=O)C(=O)c1cccn1-c1cccc(-n2cccc2C(=O)C(=O)N(CC)CC)c1C#N	–	?	–	–	·	–
NC1=NC[C@@H](Cc2ccc(O)cc2)N1CCc1cc(C(F)(F)F)cc(C(F)(F)F)c1	–	3.3µM	–	–	5.9µM	–
CCOc1cc(Br)ccc1S(=O)(=O)N1CC(C)OC(C)C1 (stereo not given)	–	·	–	–	?	–
COCCOC(=O)C1=C(N)Oc2c(oc(CO)cc2=O)C1c1c(F)cccc1Cl (stereo not given)	–	4.65µM	–	–	·	–
COc1ccc(C(=O)c2c(C)oc3ccc(O)cc23)c(OC)c1	–	–	–	–	–	–
CC1(C)CC(=O)C=C(NNC(=O)C2CCCCC2)C1	–	–	–	–	–	–
Brc1ccccc1OCCCN1CCCC1	?	?	–	–	–	–
COc1ccc(CCNC(=O)c2ccc3c(Cl)c4c(nc3c2)CCCC4)cc1OC	·	·	·	–	·	·
CCC(=O)c1cc(F)c(N2CCN(CC)CC2)cc1C	–	–	–	–	·	–
COc1ccc(-c2csc(N(CC(C)C)C(=O)c3ccco3)n2)cc1	–	–	–	–	–	·
O=C(COC(=O)c1ccc(O)cc1)Nc1cccc(S(=O)(=O)NC2=NCCC2)c1	·	6.6µM	·	–	?	·
O=C(c1ccco1)N(CCC(c1ccccc1)c1ccco1)Cc1ccco1 (stereo not given)	–	?	–	10µM	?	–
O=C(O)C1CCC(=O)N1C1c2ccccc2Oc2ccccc21 (stereo not given)	–	?	–	–	·	–
CCCCSc1nnc(-c2ccc(C)cc2)n1C	–	–	40.0	–	–	103.5
O=C(O)c1cc(Br)ccc1NN=C1CCCCC1	–	–	20.5	–	–	–
CCn1nc(C(=O)Nc2ccc3nc(C)sc3c2)c2ccccc2c1=O	·	–	19	–	–	–
NC1=NC[C@H](CC2CCCCC2)N1CCc1cc(C(F)(F)F)cc(C(F)(F)F)c1	–	2.3µM	–	–	2.9µM	–
O=C(CCC1CCCN(C(=O)C2(c3ccccc3)CC2)C1)N1CCN(c2ccccn2)CC1 (stereo not given)	–	?	20.1	–	–	–
COc1cccc(CNC(=O)c2oc3ccc4c(c3c2C)C(=O)CC(C)(C)O4)c1OC	·	·	·	–	·	·
Cc1ccccc1Cn1ccc(NC(=O)c2nn3cccnc3c2Cl)n1	–	–[5.75 µM]	22.2	–	–	–
CCCn1c(N)c(C(=O)CSc2n[nH]c(-c3ccccc3F)n2)c(=O)n(C)c1=O	·	?	·	–	?	·
SMILES	NS1 inh	Pf growth 96h	CHX counter	Sm TGR inh	Pf growth 48h	Shiga inhibitor
Oc1cccc(/C=N/N2CCCCC2)c1O	–	–	39.6	?	–	95.6
COC(=O)C1=C(C)N(C(C)C)C(=O)C1(NC(=O)c1ccccc1OC)C(F)(F)F (stereo not given)	·	·	·	–	·	·
COc1ccc(-n2c(C)cc(-c3csc(NC(=O)c4ccc(S(=O)(=O)N(C)C)cc4)n3)c2C)cc1	–	12µM	–	–	?	–
Cc1nc2ccc(C(=O)Nc3ccccc3Cl)cc2s1	–	?	50	?	–	118
COc1ccc(-c2c[n+]3c(n2-c2c(C)n(C)n(-c4ccccc4)c2=O)CCCCC3)cc1	·	–	–	?	?	–
CC(=O)NS(=O)(=O)c1ccc(NC(=O)c2cccc(S(=O)(=O)N3CCc4ccccc43)c2)cc1	–	–	–	–	–	–
COc1ccc(-c2nnc(SCC(=O)c3ccc(C)o3)o2)cc1	–	–	13	–	–	–
c1ccc(-c2noc(-c3ccncc3)n2)nc1	–	–	34	–	–	–
COc1ccccc1CCNC(=O)C(=O)NCC(c1ccco1)S(=O)(=O)c1ccccc1 (stereo not given)	·	·	·	35µM	·	·
COc1ccc(CCN2CC(C(=O)Nc3ccccc3F)CC2=O)cc1OC (stereo not given)	·	–	·	–	?	·
